Compound activity (PubChem)
KDM5B inhibitor: inhibitors of human KDM5B histone demethylase. Q9UGL1. KDM5B demethylase, FDH-coupled NADH fluorescence (FDH is formaldehyde dehydrogenase). Potency, µM (series often up to 57.7 µM), usual class: inhibitors. 2.6% of 220,000 active; active = well fitted inhibition curve with a large enough effect; also: nearly all actives have a fitted effect of over 70% in size
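KDM5BΔAP (200 nM final) in 50 mM HEPES pH 7.5, 0.01% Tween-20 was preincubated 10 min at RT with compound over a concentration range. Substrate mix (H3K4me3 12.5 µM, α-KG 25 µM, Fe²⁺, ascorbate, NAD⁺, FDH) was added, and NADH fluorescence change over 30 min gave dose-response curves.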
Numbers stand for hits; n = inactive. The entries come from a sample that favours hits as a whole.

SMILES	KDM5B inhibitor
COc1ccc(OC)c(NC(=O)CSc2nc3ccsc3c(=O)n2-c2ccccc2F)c1	n
CC(C)CNc1ccc2c(n1)C(C)(C(=O)NC1CCOCC1)CN(Cc1ccccc1)C2 (stereo not given)	n
O=C(Nc1ccccc1)c1occc1-c1ccccc1	n
Cc1cccc(N2CCN(C(=O)c3cnc4c(C)cccn4c3=O)CC2C)c1 (stereo not given)	n
COCCNC(=O)C1(C)CN(Cc2ccccc2)Cc2ccc(Nc3ccccc3)nc21 (stereo not given)	32µM
O=C(O)CCC(=O)OCCc1ccccc1	n
CCCC(=O)N1N=C(c2ccc3c(c2)OCO3)CC1c1ccc2nccnc2c1 (stereo not given)	n
CCOc1nc2ccccc2nc1N1CCC(C(=O)Nc2ccc(C)c(Cl)c2)CC1	n
Cc1ccc(-c2ccc3nnc(CNC(=O)c4ccn[nH]4)n3n2)cc1	28µM
Cc1ccc(-c2ccc(N)nc2)c2cccnc12	25µM
Cc1cnc(C(=O)N[C@@H]2CCC[C@@H]2C(=O)N2CCN(CC(C)C)CC2)cn1	n
Cc1ccccc1-n1nc(-c2c(C)nc3c(OCC(=O)OC(C)(C)C)cccn3c2=O)cc1C	20µM
COC(=O)c1sc2cccc(F)c2c1S(=O)(=O)N1CCN(c2cc(C)ccc2C)CC1	n
CC(=O)N1CCC2(CC1)Oc1ccc(Br)cc1C1CC(c3ccco3)=NN12 (stereo not given)	n
COc1ccc(CNC(=O)Nc2ccccc2)cc1	n
O=C1Nc2ccc(-c3ccc(Cl)cc3)cc2C(=O)N2CCN(C(=O)c3ccccc3)C[C@H]12	n
O=C1Nc2ccccc2CCC1n1nc(-c2ccccc2)ccc1=O (stereo not given)	n
CC(=O)Nc1ccc(NC(=O)c2c(C)oc3ccn(Cc4ccc(F)cc4)c(=O)c23)cc1	28µM
COC(=O)C1CCN(C(=O)Cn2nc(C(=O)O)c3ccccc3c2=O)CC1	n
O=S(=O)(O)CC(O)CNC(CO)(CO)CO (stereo not given)	n
CCN(C)Cc1cccc(CNC(=O)Cc2cccc(C(F)(F)F)c2)c1	n
CCN(C(=O)c1csc(-c2ccco2)n1)C1CC1	n
NC(=O)Cn1ccc2cc(OCC3CCN(C(=O)Oc4ccccc4Cl)CC3)cnc21	28.2µM
Cc1ccccc1CN1Cc2nc(-c3cncnc3)ccc2OCC1=O	n
Cc1cccc(C)c1-c1nc(C(=O)NCCc2ccc(Cl)cc2)n2ccccc12	14µM
SMILES	KDM5B inhibitor
O=C(N[C@H](CO)c1ccccc1)C1CCC(CNS(=O)(=O)c2ccc(F)cc2)CC1 (stereo not given in full)	n
COCCn1c(N2CCN(Cc3c(F)cccc3Cl)CC2)nc2c1c(=O)[nH]c(=O)n2C	n
CC(=O)N1CCN(c2ncccc2CNCc2ccc(CC(C)C)cc2)CC1	n
O=C(Cn1nc(-c2cccs2)c2ccccc2c1=O)Nc1ccc(N2CCCCC2)cc1	n
COCCCNC(=O)c1ccc2c(c1)CC(=O)N2Cc1ccccc1	n
O=C(NC[C@H]1O[C@@H](CO)[C@@H](O)[C@H]1N1CCN(c2ccccn2)CC1)Nc1ccccc1	n
CN(Cc1ccc(C(=O)NCC(F)(F)F)cc1)C(=O)c1cc(C2CC2)nc2ccccc12	n
O=C(Nc1cccc(C(F)(F)F)c1)C1C(c2ccccc2)=C1c1ccccc1	n
Cc1nc2c(s1)C[C@]1(C)CCC([C@H](C)C(=O)N3CCOCC3)[C@H](O)[C@H]1[C@@H]2C (stereo not given in full)	n
O=C(O)C(c1c[nH]c2ccc(Cl)cc12)N1CCN(c2ncc(Br)cn2)CC1 (stereo not given)	n
Cc1cc2cc(C(=O)N3C[C@H]4CC=CC[C@H]4C3)ccc2o1	n
N#Cc1c2n(c(=O)n(CCOc3cccc(F)c3)c1=O)CCC2	n
COc1cc(OC)cc(C(=O)Nc2ccc3oc(C)nc3c2)c1	n
O=S(=O)(c1cccnc1)N1CCCCC1CCc1cccs1 (stereo not given)	n
COc1cc(NC(=O)N[C@H]2CO[C@H]3[C@@H]2OC[C@@H]3Nc2nccc(-c3cccs3)n2)cc(OC)c1	n
COc1ccc(Oc2c(C)oc3cc(OCC(=O)NC4CCS(=O)(=O)C4)ccc3c2=O)cc1 (stereo not given)	n
CCCSc1nc(SC)c2c3c(sc2n1)COC(C)(C)C3	n
Cc1nc(N2CCCCC2)n(CC(=O)Nc2cccc(Cl)c2C)c(=O)c1C	n
COCc1nc2nccc(-c3ccc(OC)cc3)n2n1	n
CC(C)C(=O)N1Cc2ccccc2CC2(CCCCN2Cc2ccncc2)C1 (stereo not given)	n
FC(F)(F)c1cccc(Nc2cnc3ccc(N4CCOCC4)nn23)c1	35µM
CN1C[C@H](NCc2ccc(F)cc2)CCC[C@@H](C(=O)N(C)Cc2cccnc2)CC1=O	n
OCC1CN(Cc2cscn2)CCC12CCN(Cc1ccccc1)CC2 (stereo not given)	n
COc1ccc(-c2noc(-c3nnn4c3COC(c3ccc(F)cc3)C4)n2)cc1OC (stereo not given)	22µM
Cc1ccc(CNC(=O)N2CCC(N3C(=O)C4(CCCCC4)C3c3ccncc3)CC2)cc1 (stereo not given)	n
SMILES	KDM5B inhibitor
Cc1nc(-c2ccc(OC3CCN(C(=O)CCc4nc5ccccc5[nH]4)C3)cc2)no1 (stereo not given)	n
COCc1ccc2c(c1)c(OC(C)(C)C(=O)N1CC(O)C1)nn2Cc1cccnc1	n
O=C(Nc1ccc2c(c1)OCCO2)c1cn(-c2ccc(F)cc2)nn1	n
CCCCNC(=O)c1ccc2c(c1)n(Cc1cccc(OC)c1)c(=O)c1ccnn12	35µM
CNC(=O)NC(=O)C(C)Sc1ccc(Br)cc1 (stereo not given)	n
O=[S+]1([O-])NC2(CCN(CC3CCCCC3)CC2)CNc2ccccc21	n
COCCN1C(=O)[C@@H]2C[C@@H](CN2Cc2ccc(C(F)(F)F)cc2)Oc2ccccc21	n
COc1cc(OC)cc(OCC(=O)NC2CCCCCC2)c1	n
O=C(Nc1cccc(F)c1)N1CCCC(Cn2c(C3CC3)nc3cccnc32)C1 (stereo not given)	n
C[C@H](C(=O)NCCN1CCOCC1)C1CC[C@@]2(C)Cc3sc(-c4ccccc4)nc3[C@@H](C)[C@@H]2[C@H]1O (stereo not given in full)	25.1µM
Cc1ccc(B(O)O)c2cccnc12	n
O=C(Cc1c[nH]c2ncc(-c3ccccc3)cc12)NCc1ccncc1	28µM
Cc1cc(C(=O)OCC(=O)Nc2ccc(F)c(F)c2F)c2ccccc2n1	n
CSCC(=O)NCc1sccc1C	n
O=C(Nc1ccccc1Br)c1cc(-c2cccnc2)nc2ccccc12	n
COc1cc(SC)ccc1C(=O)N[C@H]1CCN2C(=O)[C@@H](CC(=O)O)NC(=O)[C@@H]2C1	n
CCc1ccc2c(c1)-c1ccccc1S(=O)(=O)N2CC(=O)N1CCOCC1	n
C=CCOc1ccc(C(=O)NCCC2=CCCCC2)cc1	n
Cc1ncc(-c2c(-c3ccccc3)ncn2CC(c2ccco2)N2CCCC2)[nH]1 (stereo not given)	25µM
N#Cc1nc(C2CC2)oc1N1CCN(Cc2ccccc2Cl)CC1	n
O=C(CN1CCOCC1)N1CCC2(CC1)CN(C1CCC1)CC2CO (stereo not given)	n
Cc1ccc(-c2cnc(CCC(=O)NCc3ccccc3F)o2)cc1C	n
Cn1c(=O)c2ccccc2n2c(CCC(=O)N3CCN(c4cccc(Cl)c4)CC3)nnc12	n
O=C(COc1ncnc2sc3c(c12)CCCC3)N1CCc2ccccc2C1	n
COCc1ccccc1-c1nccc2c(=O)cc(-c3cnn(C)c3)oc12	35.5µM
